About 83,000 compounds went through this panel and 20% of them were active in at least one assay; those are over-represented in the sample as a whole.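 Growth was measured after 48 h exposure to one concentration of compound in 96-well plates. Values under 10 count as active.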 Unmarked numbers belong to inactive results. Calls of active or inactive are those of the source.
How the values were obtained:
Assay in all cases: NCI-60 one-dose screen, 48 h (100 = growth as untreated, 0 = no growth, -100 = all killed)
Settings in all cases: 10 µM unless noted
SR leukemia = tested on: SR leukemia
RPMI-8226 leukemia = tested on: RPMI-8226 leukemia
OVCAR-8 ovarian = tested on: OVCAR-8 ovarian
OVCAR-5 ovarian = tested on: OVCAR-5 ovarian
OVCAR-4 ovarian = tested on: OVCAR-4 ovarian
SK-OV-3 ovarian = tested on: SK-OV-3 ovarian
IGROV1 ovarian = tested on: IGROV1 ovarian
OVCAR-3 ovarian = tested on: OVCAR-3 ovarian
NCI/ADR-RES ovarian = tested on: NCI/ADR-RES ovarian
T-47D breast = tested on: T-47D breast
BT-549 breast = tested on: BT-549 breast
SW-620 colon = tested on: SW-620 colon
MCF7 breast = tested on: MCF7 breast
HCT-116 colon = tested on: HCT-116 colon
HCC-2998 colon = tested on: HCC-2998 colon
KM12 colon = tested on: KM12 colon
MDA-MB-435 melanoma = tested on: MDA-MB-435 melanoma

| SMILES | growth (SR leukemia) | growth (RPMI-8226 leukemia) | growth (OVCAR-8 ovarian) | growth (OVCAR-5 ovarian) | growth (OVCAR-4 ovarian) | growth (SK-OV-3 ovarian) | growth (IGROV1 ovarian) | growth (OVCAR-3 ovarian) | growth (NCI/ADR-RES ovarian) | growth (T-47D breast) | growth (BT-549 breast) | growth (SW-620 colon) | growth (MCF7 breast) | growth (HCT-116 colon) | growth (HCC-2998 colon) | growth (KM12 colon) | growth (MDA-MB-435 melanoma) |
| --- | --- | --- | --- | --- | --- | --- | --- | --- | --- | --- | --- | --- | --- | --- | --- | --- | --- |
| O=[N+]([O-])c1c(Cl)ncnc1Cl | 96% | 96.2% | 104% | 85.7% | 103% | 104% | 117% | 105% | 118% | 117% | 106% | 95.3% | 95.2% | 115% | 121% | 102% | – |
| Cn1c(=O)[nH]c2ccccc2c1=O | 100% | 112% | 103% | 123% | 110% | 108% | 111% | 112% | 102% | 95.2% | 91.3% | – | 90.2% | 103% | 112% | 102% | 101% |
| CCOC(=O)C(C#N)=C1CCN(C)CC1 | 79.9% | 102% | 93% | 111% | 119% | 118% | 96.9% | 117% | 115% | 106% | 103% | – | – | 103% | – | 97.7% | 109% |
| O=C1CSc2ccccc2N1 | 105% | 95.2% | 94.9% | 116% | 98.9% | 112% | 105% | 115% | 98.8% | 107% | 117% | 99.2% | 98.5% | 111% | 99.6% | 109% | 108% |
| C=C(c1ccc(N(C)C)cc1)c1ccc(N(C)C)cc1 | 11.8% | 7.06% (active) | -5.66% (active) | 16% | 48.9% | 27.4% | 25.4% | -33% (active) | -35.5% (active) | 26.9% | -5.95% (active) | – | 13.5% | 5.45% (active) | 5.58% (active) | 26.5% | -67.6% (active) |
| COC(CCCl)c1ccc(Cl)cc1 (centres undefined) | 90.2% | 100% | 96.9% | 96.2% | 108% | 106% | 100% | 109% | 98.6% | 98.1% | 102% | 100% | 99% | 103% | 106% | 102% | 107% |
| COc1ccc2c(c1)Nc1ccccc1S2 | 118% | 95.4% | 102% | 106% | 91.4% | 111% | 103% | 113% | 111% | 95.7% | 89.1% | 106% | 98.6% | 105% | 108% | 110% | 112% |
| O=c1[nH]c(=O)c2cc(Cl)cc(Cl)c2[nH]1 | 94.3% | 104% | 101% | 116% | 101% | 118% | 90.6% | 126% | 131% | 111% | 91.4% | 105% | – | 98.3% | – | 106% | 113% |
| O=c1cc(C(F)(F)F)[nH]c(=S)[nH]1 | 91.7% | 111% | 105% | 102% | 107% | 99.9% | 105% | 120% | 109% | 97.7% | 122% | – | 94.9% | 112% | 117% | 103% | 106% |
| N#CCCN1C(=O)CCC1C(=O)O (centres undefined) | 92.9% | 95.2% | 98.1% | 105% | 114% | 145% | 107% | 115% | 119% | 121% | 107% | 96.6% | – | 97.6% | – | 103% | 110% |
